According to PubChem BioAssay AID1159580 (chemical genetic matrix, 2015):
In all, about 5,500 compounds went through this assay and about 2,000 (36%) were called active. About 18% were inconclusive and are not listed. Cut-off read from the data, not from the text of the source: active = normalized growth mostly below about 0.91 (no sharp cut-off); inconclusive = no clear call, values can overlap the other calls; inactive = mostly above about 0.92. The list shows a part of the results.

Test: chemical genetic growth profiling, strain panel (AID 1159580);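 note: tested at 20 µM; growth read once vehicle control cultures reached saturation at 30 °C; 1 = growth at the plate median or of vehicle wells; lower values mean less growth of the strain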
Settings: growth OD

Measured: normalized growth

CCC(=O)OC1[C@@H]2CC3=C4CC(=O)O[C@@H](c5ccoc5)[C@]4(C)CCC3[C@@](C)(C2=O)[C@@H](CC(=O)OC)C1(C)C (stereo partly specified)
inactive: S. cerevisiae deletion strains, locus YJR066W, strain TOR1, stronger effect = lower value 0.936 | S. cerevisiae deletion strains, locus YKL009W, strain mrt4, stronger effect = lower value 1 | S. cerevisiae deletion strains, locus YKL068W, stronger effect = lower value 1.01 | S. cerevisiae deletion strains, locus YKL085W, strain MDH1 (second series), stronger effect = lower value 1 | S. cerevisiae deletion strains, locus YKL085W, strain MDH1, stronger effect = lower value 1 | S. cerevisiae deletion strains, locus YKL160W, strain elf1, stronger effect = lower value 1.01 | S. cerevisiae deletion strains, locus YKL190W, strain CNB1, stronger effect = lower value 0.999 | S. cerevisiae deletion strains, locus YKR001C, strain vps1, stronger effect = lower value 1.02 | S. cerevisiae deletion strains, locus YKR026C, strain gcn3, stronger effect = lower value 0.991 | S. cerevisiae deletion strains, locus YKR091W, strain srl3, stronger effect = lower value 0.984 | S. cerevisiae deletion strains, locus YLL001W, strain dnm1, stronger effect = lower value 1 | S. cerevisiae deletion strains, locus YLL026W, stronger effect = lower value 0.988 | S. cerevisiae deletion strains, locus YLL041C, strain sdh2, stronger effect = lower value 0.992 | S. cerevisiae deletion strains, locus YLR027C, strain aat2, stronger effect = lower value 0.992 | S. cerevisiae deletion strains, locus YLR039C, strain RIC1, stronger effect = lower value 0.884 | S. cerevisiae deletion strains, locus YLR058C, strain SHM2, stronger effect = lower value 1 | S. cerevisiae deletion strains, locus YLR102C, strain apc9, stronger effect = lower value 1.02 | S. cerevisiae deletion strains, locus YLR113W, strain HOG1, stronger effect = lower value 1.01 | S. cerevisiae deletion strains, locus YLR221C, strain rsa3, stronger effect = lower value 0.985 | S. cerevisiae deletion strains, locus YLR258W, strain gsy2, stronger effect = lower value 1.01 | S. cerevisiae deletion strains, locus YLR262C, strain YPT6 (second series), stronger effect = lower value 0.908 | S. cerevisiae deletion strains, locus YLR262C, strain YPT6, stronger effect = lower value 0.782 | S. cerevisiae deletion strains, locus YLR268W, strain sec22, stronger effect = lower value 0.997 | S. cerevisiae deletion strains, locus YLR320W, strain mms22, stronger effect = lower value 0.976 | S. cerevisiae deletion strains, locus YLR342W, strain FKS1, stronger effect = lower value 0.981 | S. cerevisiae deletion strains, locus YLR357W, strain rsc2, stronger effect = lower value 1.03 | S. cerevisiae deletion strains, locus YLR370C, strain arc18, stronger effect = lower value 0.983 | S. cerevisiae deletion strains, locus YLR371W, strain rom2, stronger effect = lower value 1.01 | S. cerevisiae deletion strains, locus YLR384C, strain iki3, stronger effect = lower value 1 | S. cerevisiae deletion strains, locus YLR418C, strain cdc73, stronger effect = lower value 1.03 | S. cerevisiae deletion strains, locus YML016C, strain PPZ1, stronger effect = lower value 1 | S. cerevisiae deletion strains, locus YML032C, strain rad52, stronger effect = lower value 1.02 | S. cerevisiae deletion strains, locus YML120C, strain ndi1, stronger effect = lower value 0.999 | S. cerevisiae deletion strains, locus YML124C, strain tub3, stronger effect = lower value 1.01 | S. cerevisiae deletion strains, locus YMR058W, strain fet3, stronger effect = lower value 0.994 | S. cerevisiae deletion strains, locus YMR078C, strain ctf18, stronger effect = lower value 1.02 | S. cerevisiae deletion strains, locus YMR125W, strain sto1, stronger effect = lower value 0.996 | S. cerevisiae deletion strains, locus YMR129W, stronger effect = lower value 0.998 | S. cerevisiae deletion strains, locus YMR205C, strain PFK2, stronger effect = lower value 0.995 | S. cerevisiae deletion strains, locus YMR223W, strain ubp8, stronger effect = lower value 1.01 | S. cerevisiae deletion strains, locus YMR231W, strain pep5, stronger effect = lower value 0.955 | S. cerevisiae deletion strains, locus YMR307W, strain GAS1, stronger effect = lower value 0.842 | S. cerevisiae deletion strains, locus YNL067W, strain RPL9B, stronger effect = lower value 1.01 | S. cerevisiae deletion strains, locus YNL071W, strain lat1, stronger effect = lower value 0.993 | S. cerevisiae deletion strains, locus YNL153C, strain GIM3, stronger effect = lower value 1.02 | S. cerevisiae deletion strains, locus YNL183C, strain NPR1, stronger effect = lower value 0.946 | S. cerevisiae deletion strains, locus YNL209W, strain ssb2, stronger effect = lower value 1 | S. cerevisiae deletion strains, locus YNL233W, strain BNI4, stronger effect = lower value 0.954 | S. cerevisiae deletion strains, locus YNL248C, strain rpa49, stronger effect = lower value 0.992 | S. cerevisiae deletion strains, locus YNL250W, strain rad50, stronger effect = lower value 1.01 | S. cerevisiae deletion strains, locus YNL271C, strain bni1, stronger effect = lower value 1.01 | S. cerevisiae deletion strains, locus YNL298W, strain CLA4, stronger effect = lower value 1.03 | S. cerevisiae deletion strains, locus YNL307C, strain MCK1, stronger effect = lower value 1.01 | S. cerevisiae deletion strains, locus YNL322C, strain KRE1 (second series), stronger effect = lower value 0.996 | S. cerevisiae deletion strains, locus YNL322C, strain KRE1, stronger effect = lower value 0.992 | S. cerevisiae deletion strains, locus YNR049C, strain mso1, stronger effect = lower value 0.989 | S. cerevisiae deletion strains, locus YNR052C, strain pop2, stronger effect = lower value 1.03 | S. cerevisiae deletion strains, locus YOL012C, strain htz1 1.24 | S. cerevisiae deletion strains, locus YOL147C, strain pex11, stronger effect = lower value 1.02 | S. cerevisiae deletion strains, locus YOR001W, strain rrp6, stronger effect = lower value 0.994 | S. cerevisiae deletion strains, locus YOR061W, strain CKA2, stronger effect = lower value 0.996 | S. cerevisiae deletion strains, locus YOR069W, strain VPS5, stronger effect = lower value 1 | S. cerevisiae deletion strains, locus YOR070C, strain gyp1, stronger effect = lower value 0.988 | S. cerevisiae deletion strains, locus YOR080W, strain dia2, stronger effect = lower value 0.981 | S. cerevisiae deletion strains, locus YOR083W, strain WHI5, stronger effect = lower value 1.02 | S. cerevisiae deletion strains, locus YOR106W, strain vam3, stronger effect = lower value 1.03 | S. cerevisiae deletion strains, locus YOR136W, strain idh2, stronger effect = lower value 1.02 | S. cerevisiae deletion strains, locus YOR144C, strain elg1, stronger effect = lower value 1.01 | S. cerevisiae deletion strains, locus YOR184W, strain ser1, stronger effect = lower value 0.989 | S. cerevisiae deletion strains, locus YOR231W, strain MKK1, stronger effect = lower value 1.01 | S. cerevisiae deletion strains, locus YOR265W, strain rbl2, stronger effect = lower value 0.994 | S. cerevisiae deletion strains, locus YOR270C, strain vph1, stronger effect = lower value 0.858 | S. cerevisiae deletion strains, locus YOR290C, strain snf2, stronger effect = lower value 0.996 | S. cerevisiae deletion strains, locus YOR316C, strain cot1, stronger effect = lower value 1.01 | S. cerevisiae deletion strains, locus YPL051W, strain arl3, stronger effect = lower value 0.982 | S. cerevisiae deletion strains, locus YPL055C, strain LGE1, stronger effect = lower value 1.01 | S. cerevisiae deletion strains, locus YPL078C, strain atp4, stronger effect = lower value 1.02 | S. cerevisiae deletion strains, locus YPL106C, strain sse1, stronger effect = lower value 1.04 | S. cerevisiae deletion strains, locus YPL240C, strain hsp82, stronger effect = lower value 0.99 | S. cerevisiae deletion strains, locus YPL256C, strain CLN2, stronger effect = lower value 0.983 | S. cerevisiae deletion strains, locus YPR119W, strain clb2, stronger effect = lower value 1.01 | S. cerevisiae deletion strains, locus YPR141C, strain kar3, stronger effect = lower value 1.01 | S. cerevisiae deletion strains, locus YPR163C, strain tif3, stronger effect = lower value 1.01 | S. cerevisiae deletion strains, locus YPR167C, strain met16, stronger effect = lower value 0.998 | S. cerevisiae deletion strains, strain wtn01, stronger effect = lower value 1.07 | S. cerevisiae strains, strain wild type, stronger effect = lower value 0.976
